Results published in the supplement of paper PMC10849652.
About 7,900 targets were measured; listed, in parts, are those with a hit and a random draw of the rest. About 0.6% of all pairs of compound and target were hits. Unmarked numbers belong to inactive results.

Columns and labels:
Test in all cases: log2 fold change, soluble protein after heating vs DMSO (PISA); higher = thermal stabilisation; K562 cells, 10 uM, 30 min; active = over 0.2 and 3.5 SD of the protein, either way, in both replicates (recomputed)
erlotinib = compound: C#Cc1cccc(Nc2ncnc3cc(OCCOC)c(OCCOC)cc23)c1 [erlotinib]
Outline: (§1)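 For each measurement, 10 μM compound was applied for 30 min to K562 cells at 2×10^6 cells/mL. Aliquots were heated for 3 min across 48°C-58°C, pooled, and extracted in PBS with 0.5% NP-40 at 4°C; the supernatant after 21,000xg for 90 min was soluble protein. This was quantified by TMTpro 16plex LC-MS/MS with channel sums equalised, and thermal stability was reported relative to control samples from duplicates, on a log2 fold-change scale.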

[1] = compound: C/C(=N\NC(=O)C1=CC(=CC=C1)S(=O)(=O)N2CCOCC2)/C3=C(C=CC(=C3)Cl)O
Outline: as §1

[2] = compound: C1=CC(=C(C=C1Cl)C2=NC3=NC=CN=C3C(=N2)NC4=CC=NC=C4)F
Outline: as §1

[3] = compound: C1=CC(=CC=C1C2=NC3=C(N2)C=C(C=C3)C(=O)N)OC4=CC=C(C=C4)Cl
Outline: as §1

[4] = compound: C1=CC2=C(C=CC(=C2)/C=C\3/C(=O)NC(=NCC4=CC=CS4)S3)N=C1
Outline: as §1

[5] = compound: C1=CC=C2C(=C1)C3=NNC4=CC=CC(=C43)C2=O
Outline: as §1

[6] = compound: C1CCN(C1)C(=O)NC2=CC=CC(=C2)NC3=NC=C(C(=N3)NCCC4=CN=CN4)Br
Outline: as §1

[7] = compound: C1CN(CCC1(CC2=CC=C(C=C2)Cl)N)C3=NC=NC4=C3C=CN4
Outline: as §1

[8] = compound: CC(=O)c1cnc2ccc(-c3cc(Cl)c(O)c(Cl)c3)nc2c1N[C@H]1CC[C@H](CN(C)C)CC1
Outline: as §1

[9] = compound: CC(C)(O)CC(=O)NCCn1ccc2ncnc(Nc3ccc(Oc4cccc(C(F)(F)F)c4)c(Cl)c3)c21
Outline: as §1

[10] = compound: CC(C)C1=C2N=C(C=C(N2N=C1)NCC3=CC=CC=C3)NCCCCCCN
Outline: as §1

[11] = compound: CC1=C(C2=C(C=C1)C(=O)C3=CC=CC=C3N2CCCN)C
Outline: as §1

[12] = compound: C1=CC=C(C=C1)C2=NC(=C(N2)C3=CC=NC=C3)C4=CC(=C(C=C4)Cl)O
Outline: as §1

IRAK-1-4 Inhibitor I = compound: C1COCCN1CCN2C3=CC=CC=C3N=C2NC(=O)C4=CC(=CC=C4)[N+](=O)[O-] [IRAK-1-4 Inhibitor I]
Outline: as §1

ralimetinib = compound: CC(C)(C)Cn1c(N)nc2ccc(-c3[nH]c(C(C)(C)C)nc3-c3ccc(F)cc3)nc21 [ralimetinib]
Outline: as §1

[13] = compound: CC(C)C[C@@H](C=O)NC(=O)[C@H](CC(C)C)NC(=O)[C@H](CC(C)C)NC(=O)OCc1ccccc1
Outline: as §1

pinometostat = compound: CC(C)N(C[C@H]1O[C@@H](n2cnc3c(N)ncnc32)[C@H](O)[C@@H]1O)[C@H]1C[C@@H](CCc2nc3cc(C(C)(C)C)ccc3[nH]2)C1 [pinometostat]
Outline: as §1

[14] = compound: C1=CC2=NC=CN=C2C=C1/C=C/3\C(=O)NC(=O)S3
Outline: as §1

ibrutinib = compound: C=CC(=O)N1CCC[C@@H](n2nc(-c3ccc(Oc4ccccc4)cc3)c3c(N)ncnc32)C1 [ibrutinib]
Outline: as §1

[15] = compound: CC1=C(C(CC(=O)N1)C2=CC=C(C=C2)C(F)(F)F)C(=O)NC3=C(C=C4C(=C3)C=NN4)F
Outline: as §1

Sequence of UniProt A8MTT3 (A8MTT3 whole entry, looked up): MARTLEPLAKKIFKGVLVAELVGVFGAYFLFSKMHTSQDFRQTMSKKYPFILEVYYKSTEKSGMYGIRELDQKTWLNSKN
Sequence of UniProt Q9UBY8 (Q9UBY8 whole entry, looked up): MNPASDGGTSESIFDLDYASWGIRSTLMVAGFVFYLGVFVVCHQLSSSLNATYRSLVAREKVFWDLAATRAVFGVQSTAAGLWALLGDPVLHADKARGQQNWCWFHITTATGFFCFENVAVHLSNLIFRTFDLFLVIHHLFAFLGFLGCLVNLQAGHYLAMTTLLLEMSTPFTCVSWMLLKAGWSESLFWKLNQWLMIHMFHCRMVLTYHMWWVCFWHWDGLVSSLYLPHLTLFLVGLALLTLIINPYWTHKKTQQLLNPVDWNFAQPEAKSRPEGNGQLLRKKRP
Sequence of UniProt Q5BKX5 (Q5BKX5 whole entry, looked up): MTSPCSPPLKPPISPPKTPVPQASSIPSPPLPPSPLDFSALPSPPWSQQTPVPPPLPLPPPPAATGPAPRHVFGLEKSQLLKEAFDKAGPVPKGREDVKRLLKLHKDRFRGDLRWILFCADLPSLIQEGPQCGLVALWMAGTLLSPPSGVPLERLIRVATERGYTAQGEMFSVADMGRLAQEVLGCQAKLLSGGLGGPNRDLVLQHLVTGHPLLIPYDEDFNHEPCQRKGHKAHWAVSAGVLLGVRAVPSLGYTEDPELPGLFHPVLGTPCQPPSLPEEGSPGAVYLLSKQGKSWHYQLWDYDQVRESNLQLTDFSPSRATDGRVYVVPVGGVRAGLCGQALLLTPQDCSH
Sequence of UniProt P51636 (P51636 whole entry, looked up): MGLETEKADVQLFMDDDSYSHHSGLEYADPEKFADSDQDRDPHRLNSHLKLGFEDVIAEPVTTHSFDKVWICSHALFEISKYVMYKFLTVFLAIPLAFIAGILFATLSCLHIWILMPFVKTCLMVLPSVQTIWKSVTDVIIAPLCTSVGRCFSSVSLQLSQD
Sequence of UniProt Q14746 (Q14746 whole entry, looked up): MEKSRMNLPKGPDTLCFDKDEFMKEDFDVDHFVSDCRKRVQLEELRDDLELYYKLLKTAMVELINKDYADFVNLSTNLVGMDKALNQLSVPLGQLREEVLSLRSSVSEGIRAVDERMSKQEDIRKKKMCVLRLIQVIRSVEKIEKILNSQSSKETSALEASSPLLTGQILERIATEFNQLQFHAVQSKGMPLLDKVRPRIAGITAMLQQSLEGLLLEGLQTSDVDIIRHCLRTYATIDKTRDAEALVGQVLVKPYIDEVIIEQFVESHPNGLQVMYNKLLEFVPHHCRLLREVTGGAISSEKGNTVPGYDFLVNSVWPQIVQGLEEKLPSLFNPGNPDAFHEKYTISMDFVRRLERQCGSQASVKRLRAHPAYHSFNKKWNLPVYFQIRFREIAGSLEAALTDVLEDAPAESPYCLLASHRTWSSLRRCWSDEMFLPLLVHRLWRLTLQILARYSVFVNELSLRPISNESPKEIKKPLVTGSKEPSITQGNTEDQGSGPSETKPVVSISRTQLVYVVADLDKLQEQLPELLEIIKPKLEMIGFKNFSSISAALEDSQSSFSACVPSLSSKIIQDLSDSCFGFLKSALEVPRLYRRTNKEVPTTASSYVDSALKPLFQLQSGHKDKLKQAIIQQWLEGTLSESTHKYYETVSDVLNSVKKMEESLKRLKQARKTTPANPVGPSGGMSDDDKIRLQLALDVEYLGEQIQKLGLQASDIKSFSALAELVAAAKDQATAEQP
Sequence of UniProt O95273 (O95273 whole entry, looked up): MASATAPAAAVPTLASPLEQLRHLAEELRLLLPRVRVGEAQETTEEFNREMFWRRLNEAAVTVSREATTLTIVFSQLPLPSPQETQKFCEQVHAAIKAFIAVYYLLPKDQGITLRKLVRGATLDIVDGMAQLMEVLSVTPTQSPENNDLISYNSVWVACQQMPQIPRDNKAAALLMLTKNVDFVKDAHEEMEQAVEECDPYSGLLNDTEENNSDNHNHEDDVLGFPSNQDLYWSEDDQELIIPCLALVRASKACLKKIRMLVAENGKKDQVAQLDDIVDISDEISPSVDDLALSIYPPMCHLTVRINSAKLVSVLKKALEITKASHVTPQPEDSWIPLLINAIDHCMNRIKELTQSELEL
Sequence of UniProt Q14061 (Q14061 whole entry, looked up): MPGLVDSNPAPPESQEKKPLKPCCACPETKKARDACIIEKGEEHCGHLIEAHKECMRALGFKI
Sequence of UniProt Q9UIB8 (Q9UIB8 whole entry, looked up): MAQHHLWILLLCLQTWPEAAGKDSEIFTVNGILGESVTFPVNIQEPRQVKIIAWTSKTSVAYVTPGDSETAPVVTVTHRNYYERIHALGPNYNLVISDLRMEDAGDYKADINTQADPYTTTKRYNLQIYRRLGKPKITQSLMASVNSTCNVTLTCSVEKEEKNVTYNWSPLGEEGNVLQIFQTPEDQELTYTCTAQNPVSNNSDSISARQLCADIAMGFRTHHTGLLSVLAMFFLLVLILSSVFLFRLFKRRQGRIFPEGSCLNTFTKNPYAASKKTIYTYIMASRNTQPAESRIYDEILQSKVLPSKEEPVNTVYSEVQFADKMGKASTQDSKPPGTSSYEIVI
Sequence of UniProt P30281 (P30281 whole entry, looked up): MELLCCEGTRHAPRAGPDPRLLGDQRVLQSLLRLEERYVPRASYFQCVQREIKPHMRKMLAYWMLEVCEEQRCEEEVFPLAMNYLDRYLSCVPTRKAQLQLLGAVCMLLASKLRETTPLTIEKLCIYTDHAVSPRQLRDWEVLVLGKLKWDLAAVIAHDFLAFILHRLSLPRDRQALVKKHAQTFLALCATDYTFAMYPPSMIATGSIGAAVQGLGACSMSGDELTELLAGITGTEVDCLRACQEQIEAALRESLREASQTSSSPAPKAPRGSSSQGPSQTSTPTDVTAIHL
Sequence of UniProt P24311 (P24311 whole entry, looked up): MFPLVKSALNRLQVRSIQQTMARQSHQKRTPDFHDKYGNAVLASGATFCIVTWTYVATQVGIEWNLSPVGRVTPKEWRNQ
Sequence of UniProt Q9BWU1 (Q9BWU1 whole entry, looked up): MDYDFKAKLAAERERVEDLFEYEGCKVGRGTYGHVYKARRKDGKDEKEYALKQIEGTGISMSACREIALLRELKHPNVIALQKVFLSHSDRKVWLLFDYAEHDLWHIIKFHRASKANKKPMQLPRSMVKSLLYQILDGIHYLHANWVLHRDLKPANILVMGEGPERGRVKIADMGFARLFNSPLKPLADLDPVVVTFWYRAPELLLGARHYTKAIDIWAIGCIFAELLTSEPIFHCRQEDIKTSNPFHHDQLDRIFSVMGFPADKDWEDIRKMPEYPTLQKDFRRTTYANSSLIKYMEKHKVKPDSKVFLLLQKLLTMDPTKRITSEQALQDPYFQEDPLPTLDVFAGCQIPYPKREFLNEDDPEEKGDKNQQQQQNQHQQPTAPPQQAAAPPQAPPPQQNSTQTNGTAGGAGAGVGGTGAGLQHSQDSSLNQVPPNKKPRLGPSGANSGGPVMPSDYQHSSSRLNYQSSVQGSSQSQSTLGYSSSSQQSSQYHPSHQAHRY
Sequence of UniProt P11802 (P11802 whole entry, looked up): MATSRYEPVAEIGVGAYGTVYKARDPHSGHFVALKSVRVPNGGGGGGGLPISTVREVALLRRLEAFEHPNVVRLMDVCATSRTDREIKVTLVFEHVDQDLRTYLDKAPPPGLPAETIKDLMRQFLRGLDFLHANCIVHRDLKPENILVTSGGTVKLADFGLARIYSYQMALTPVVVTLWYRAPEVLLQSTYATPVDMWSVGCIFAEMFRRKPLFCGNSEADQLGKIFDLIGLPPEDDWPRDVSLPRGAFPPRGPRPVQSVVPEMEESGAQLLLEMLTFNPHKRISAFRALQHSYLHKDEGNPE
Sequence of UniProt O75122 (O75122 whole entry, looked up): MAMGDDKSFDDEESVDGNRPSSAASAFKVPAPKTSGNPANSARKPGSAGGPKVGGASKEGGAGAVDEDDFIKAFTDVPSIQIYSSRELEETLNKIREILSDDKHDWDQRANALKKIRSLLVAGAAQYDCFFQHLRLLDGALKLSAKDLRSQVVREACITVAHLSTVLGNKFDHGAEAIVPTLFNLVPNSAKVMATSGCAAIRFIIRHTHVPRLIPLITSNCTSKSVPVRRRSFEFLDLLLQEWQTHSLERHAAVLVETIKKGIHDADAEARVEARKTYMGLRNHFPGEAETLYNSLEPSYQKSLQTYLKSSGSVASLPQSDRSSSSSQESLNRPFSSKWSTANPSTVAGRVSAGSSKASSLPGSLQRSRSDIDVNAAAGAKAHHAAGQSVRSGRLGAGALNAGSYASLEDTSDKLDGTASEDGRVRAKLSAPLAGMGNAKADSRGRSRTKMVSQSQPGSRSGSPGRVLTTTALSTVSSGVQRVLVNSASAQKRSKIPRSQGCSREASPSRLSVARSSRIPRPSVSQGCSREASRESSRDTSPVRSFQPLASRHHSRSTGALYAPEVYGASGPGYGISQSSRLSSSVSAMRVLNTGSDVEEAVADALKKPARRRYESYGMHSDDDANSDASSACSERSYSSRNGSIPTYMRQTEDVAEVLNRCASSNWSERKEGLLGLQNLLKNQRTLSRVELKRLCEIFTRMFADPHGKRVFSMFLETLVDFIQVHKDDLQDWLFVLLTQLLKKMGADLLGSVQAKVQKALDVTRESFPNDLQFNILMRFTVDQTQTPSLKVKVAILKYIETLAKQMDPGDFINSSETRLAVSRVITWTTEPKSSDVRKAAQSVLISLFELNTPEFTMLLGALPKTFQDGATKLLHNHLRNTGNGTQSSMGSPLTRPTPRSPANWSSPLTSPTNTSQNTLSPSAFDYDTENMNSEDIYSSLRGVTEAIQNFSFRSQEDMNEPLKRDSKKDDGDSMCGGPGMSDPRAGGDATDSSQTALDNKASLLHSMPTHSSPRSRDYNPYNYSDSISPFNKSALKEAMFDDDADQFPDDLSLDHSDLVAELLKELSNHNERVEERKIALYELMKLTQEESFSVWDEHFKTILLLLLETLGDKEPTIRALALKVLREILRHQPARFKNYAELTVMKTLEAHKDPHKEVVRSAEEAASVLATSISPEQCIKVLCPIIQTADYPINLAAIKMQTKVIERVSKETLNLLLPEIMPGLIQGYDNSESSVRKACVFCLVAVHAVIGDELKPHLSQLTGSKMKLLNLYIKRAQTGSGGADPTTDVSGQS

Target	log2 fold change (erlotinib)	log2 fold change [1]	log2 fold change [2]	log2 fold change [3]	log2 fold change [4]	log2 fold change [5]	log2 fold change [6]	log2 fold change [7]	log2 fold change [8]	log2 fold change [9]	log2 fold change [10]	log2 fold change [11]	log2 fold change [12]	log2 fold change (IRAK-1-4 Inhibitor I)	log2 fold change (ralimetinib)	log2 fold change [13]	log2 fold change (pinometostat)	log2 fold change [14]	log2 fold change (ibrutinib)	log2 fold change [15]
CD84 (UniProt Q9UIB8)	0.131	0.052	-0.027	0.099	0.01	0.033	-0.032	0.111	-0.166	0.068	0.024	0.233	–	–	–	–	–	–	–	–
C19orf54 (UniProt Q5BKX5)	-0.094	-0.054	0.024	0.008	-0.005	0.026	-0.027	-0.543 (active)	0.045	-0.003	-0.022	-0.054	-0.024	0.008	0.019	0.08	-0.016	–	–	–
CAV2 (UniProt P51636)	-0.01	-0.066	–	0.076	-0.018	0.057	0.025	-0.021	0.025	–	-0.073	0.005	–	-0.165	–	–	0.178	-0.559	0.105	0.028
COX7B (UniProt P24311)	-0.022	0.058	0.109	0.006	-0.081	-0.009	0.085	0.016	0.034	-0.011	0.112	0.266	–	0.045	–	–	-0.139	0.057	0.074	-0.011
CDK4 (UniProt P11802)	0.075	-0.244	-0.008	-0.086	0.329	0.032	–	–	0.685 (active)	-0.098	-0.333	–	-0.067	0.001	0.054	0.105	0.081	0.11	-0.004	-0.069
CLN8 (UniProt Q9UBY8)	0.012	0.198	–	0.01	0.212	-0.06	0.003	-0.171	-0.164	–	0.017	0.138	-0.208	–	0.643	0.139	–	0.099	–	0.043
CCND3 (UniProt P30281)	-0.028	-0.025	-0.081	0.036	0.143	-0.001	0.09	-0.043	0.078	0	-0.303	-0.088	0.047	–	-0.076	0.341	–	0.289	-0.063	–
CLCN3 (UniProt P51790)	-0.024	0.079	-0.053	-0.045	0.023	-0.03	-0.032	0.055	-0.062	0.015	-0.05	-0.053	-0.01	0.014	-0.076	-0.039	-0.031	0.07	–	-0.045
CEBPZOS (UniProt A8MTT3)	-0.017	0.084	–	0.015	0.039	0.057	0.05	-0.03	0.003	–	0.018	0	0.03	-0.034	-0.076	-0.059	-0.026	0.074	-0.095	0.02
CCNC (UniProt P24863)	-0.056	-0.077	-0.122	-0.026	0.096	0.209	–	–	0.595 (active)	0.053	0.041	–	-0.001	0.071	-0.027	0.071	-0.058	0.256	-0.082	–
CENPE (UniProt Q02224)	0.268	0.525	–	-0.096	-0.875 (active)	0.444	0.011	0.032	0.431	–	0.211	0.101	0.072	0.046	0.119	0.11	-0.002	0.098	-0.184	–
COX17 (UniProt Q14061)	-0.032	-0.064	0.375	-0.009	0.035	0.404	-0.117	0	-0.052	-0.158	0.019	0.086	0.207	-0.14	0.41	-0.196	-0.014	–	–	0.241
CDCA2 (UniProt Q69YH5)	0.519 (active)	-0.46	0.043	-0.333	0.048	-0.033	-0.082	0.256	0.011	-0.138	-0.009	-0.003	-0.002	0.023	0.081	0.188	-0.008	–	–	-0.018
CDK19 (UniProt Q9BWU1)	-0.2	-0.116	0.053	0.268	0.111	0.099	0.003	0.021	0.541 (active)	-0.02	0.222	0.119	-0.167	–	-0.133	0.074	–	–	–	-0.156
CDKN1B (UniProt P46527)	-0.076	0.027	-0.133	0.064	-0.217	-0.01	–	–	0.173	0.012	0.215	–	-0.1	0.023	-0.024	0.536 (active)	-0.023	-0.049	0.015	0.018
CCNDBP1 (UniProt O95273)	0.009	0.191	–	0.105	-0.011	-0.122	-0.086	-0.068	0.071	–	-0.077	-0.166	0.076	–	0.168	-0.027	–	0.034	-0.184	0.166
CLASP2 isoform 3 (UniProt O75122)	0.014	0.136	0.066	0.032	0.081	0.006	-0.063	0.041	-0.297 (active)	-0.056	-0.036	0.046	-0.01	-0.047	0.009	0.046	0.018	-0.013	–	0.023
COG2 (UniProt Q14746)	-0.082	-0.367	0.012	-0.026	0.478	-0.137	0.257	-0.065	-0.042	-0.317	-0.009	-0.108	-0.223	-0.232	0.099	0.18	-0.043	–	–	0.132
